Test results from article PMC5700166.

Experiments:
[1] = molecular target: T1, GST-Nv-NF-kB (Ser allele) (Nematostella vectensis, UniProt A7UNT2 2-411); assay: protein-binding microarray (PBM); PBM: ~300 nM protein, 6 mM HEPES pH 7.8, 80 mM KCl, 0.5 mM EDTA, 0.5 mM EGTA, 6% glycerol, 35 ng/ul poly-dIdC, 1% milk, 1 h, room temperature; Ap Aiptasia and Nv Nematostella (sea anemones) / Co Capsaspora / Aq Amphimedon (sponge) / Dm Drosophila / Hu human; RHD is the Rel homology domain; high values mean tight binding; conditions: dsDNA, one strand shown
T1 sequence: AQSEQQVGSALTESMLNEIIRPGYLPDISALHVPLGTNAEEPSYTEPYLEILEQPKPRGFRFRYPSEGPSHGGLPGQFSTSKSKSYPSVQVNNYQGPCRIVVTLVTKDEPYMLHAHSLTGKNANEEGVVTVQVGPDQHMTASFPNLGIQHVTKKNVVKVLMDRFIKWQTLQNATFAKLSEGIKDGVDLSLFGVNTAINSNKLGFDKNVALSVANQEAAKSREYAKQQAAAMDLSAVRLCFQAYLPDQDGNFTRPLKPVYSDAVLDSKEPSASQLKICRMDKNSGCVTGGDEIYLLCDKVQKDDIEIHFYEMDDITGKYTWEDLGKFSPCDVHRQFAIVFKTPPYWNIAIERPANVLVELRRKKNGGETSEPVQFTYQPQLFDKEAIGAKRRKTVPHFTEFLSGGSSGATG

GST-Hu-p50 = GST-Hu-p50 (Homo sapiens, UniProt P19838 7-356); assay: as above; conditions: dsDNA, one strand shown
Sequence of GST-Hu-p50 (P19838 7-356): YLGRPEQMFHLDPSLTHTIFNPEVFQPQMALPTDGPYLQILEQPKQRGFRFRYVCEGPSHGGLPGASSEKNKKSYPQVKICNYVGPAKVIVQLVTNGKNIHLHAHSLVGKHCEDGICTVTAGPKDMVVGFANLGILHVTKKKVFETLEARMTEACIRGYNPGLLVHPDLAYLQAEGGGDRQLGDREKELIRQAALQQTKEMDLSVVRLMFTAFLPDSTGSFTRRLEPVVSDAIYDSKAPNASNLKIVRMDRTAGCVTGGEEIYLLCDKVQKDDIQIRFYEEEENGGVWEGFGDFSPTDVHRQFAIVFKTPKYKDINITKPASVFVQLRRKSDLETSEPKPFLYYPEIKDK

Sequence	binding signal [1] [z-score]	binding signal (GST-Hu-p50) [z-score]
CCGATTAACATCACCGCCCCCCCTGATGTTAATCGGGTCTTGATTCGCTTGACGCTGCTG	4.44	4.53
CCGATTAACATCATCAGGGAAAATGATGTTAATCGGGTCTTGATTCGCTTGACGCTGCTG	5.74	2.83
CCGATTAACATCACCCCAACCCCTGATGTTAATCGGGTCTTGATTCGCTTGACGCTGCTG	–	1.66
CCGATTAACATCAAACACCCCCCTGATGTTAATCGGGTCTTGATTCGCTTGACGCTGCTG	4.8	4.57
CCGATTAACATCACCACTTTCCCTGATGTTAATCGGGTCTTGATTCGCTTGACGCTGCTG	5.06	3.47
CCGATTAACATCAGGACTGTCCCTGATGTTAATCGGGTCTTGATTCGCTTGACGCTGCTG	2.57	3.92
CCGATTAACATCAGGGGAGATTATGATGTTAATCGGGTCTTGATTCGCTTGACGCTGCTG	–	4.94
CCGATTAACATCACCCAGTTCCCTGATGTTAATCGGGTCTTGATTCGCTTGACGCTGCTG	1.2	1.24
CCGATTAACATCAATTGCCCCCCTGATGTTAATCGGGTCTTGATTCGCTTGACGCTGCTG	3.84	2.9
CCGATTAACATCAATGTCGGTGGTGATGTTAATCGGGTCTTGATTCGCTTGACGCTGCTG	1.08	1.95
CCGATTAACATCAGGAAAAAACCTGATGTTAATCGGGTCTTGATTCGCTTGACGCTGCTG	–	2.63
CCGATTAACATCAGGAATGTCCCTGATGTTAATCGGGTCTTGATTCGCTTGACGCTGCTG	3.65	3.77
CCGATTAACATCAGGGGGGGTTATGATGTTAATCGGGTCTTGATTCGCTTGACGCTGCTG	4.34	4.91
CCGATTAACATCAACGTTTCCCCTGATGTTAATCGGGTCTTGATTCGCTTGACGCTGCTG	–	5.04
CCGATTAACATCAACTTTCCCAGTGATGTTAATCGGGTCTTGATTCGCTTGACGCTGCTG	1.7	1.59
CCGATTAACATCAAGGGAAAAATTGATGTTAATCGGGTCTTGATTCGCTTGACGCTGCTG	–	4.56
CCGATTAACATCACAAAAATCCCTGATGTTAATCGGGTCTTGATTCGCTTGACGCTGCTG	5.52	5.26
CCGATTAACATCAGTATTCCCCATGATGTTAATCGGGTCTTGATTCGCTTGACGCTGCTG	–	5.14
CCGATTAACATCAATTTTTTCCCTGATGTTAATCGGGTCTTGATTCGCTTGACGCTGCTG	–	4.43
CCGATTAACATCAAATTCCCACGTGATGTTAATCGGGTCTTGATTCGCTTGACGCTGCTG	–	2.98
CCGATTAACATCAGGGGTTTCCATGATGTTAATCGGGTCTTGATTCGCTTGACGCTGCTG	4	4.95
CCGATTAACATCAGGACTTCCCATGATGTTAATCGGGTCTTGATTCGCTTGACGCTGCTG	1.03	1.76
CCGATTAACATCAGGTCGGGAAATGATGTTAATCGGGTCTTGATTCGCTTGACGCTGCTG	2.31	1.27
CCGATTAACATCAAAAGTTTCCCTGATGTTAATCGGGTCTTGATTCGCTTGACGCTGCTG	–	5.09
CCGATTAACATCACGGCAATCCCTGATGTTAATCGGGTCTTGATTCGCTTGACGCTGCTG	–	1.12

Sequence	binding signal [1] [z-score]	binding signal (GST-Hu-p50) [z-score]
CCGATTAACATCACCGTTTAGGTTGATGTTAATCGGGTCTTGATTCGCTTGACGCTGCTG	–	1.22
CCGATTAACATCAGGGAAGTCCATGATGTTAATCGGGTCTTGATTCGCTTGACGCTGCTG	1.93	1.11
CCGATTAACATCAGGGATTTACCTGATGTTAATCGGGTCTTGATTCGCTTGACGCTGCTG	5.26	4.74
CCGATTAACATCACGGGGTTGCCTGATGTTAATCGGGTCTTGATTCGCTTGACGCTGCTG	–	1.21
CCGATTAACATCAGGGGGTCACCTGATGTTAATCGGGTCTTGATTCGCTTGACGCTGCTG	2.36	2.9
CCGATTAACATCACCGTTTTCCCTGATGTTAATCGGGTCTTGATTCGCTTGACGCTGCTG	–	3.18
CCGATTAACATCACAAACGGGGCTGATGTTAATCGGGTCTTGATTCGCTTGACGCTGCTG	1.73	2.88
CCGATTAACATCAACGTTTTCCCTGATGTTAATCGGGTCTTGATTCGCTTGACGCTGCTG	–	3.09
CCGATTAACATCAATGGGATTCCTGATGTTAATCGGGTCTTGATTCGCTTGACGCTGCTG	–	1.23
CCGATTAACATCAGGGAGACCCCTGATGTTAATCGGGTCTTGATTCGCTTGACGCTGCTG	–	3.48
CCGATTAACATCAAATTCCCTCGTGATGTTAATCGGGTCTTGATTCGCTTGACGCTGCTG	4.74	3.62
CCGATTAACATCAGGCCACCCCCTGATGTTAATCGGGTCTTGATTCGCTTGACGCTGCTG	2.48	3.82
CCGATTAACATCAGGGGAGTAAATGATGTTAATCGGGTCTTGATTCGCTTGACGCTGCTG	3.92	2.72
CCGATTAACATCAGCATTTTCCCTGATGTTAATCGGGTCTTGATTCGCTTGACGCTGCTG	–	3.25
CCGATTAACATCACCCACGAGGGTGATGTTAATCGGGTCTTGATTCGCTTGACGCTGCTG	1.02	2.01
CCGATTAACATCAGGGAAAATGATGATGTTAATCGGGTCTTGATTCGCTTGACGCTGCTG	6.52	2.44
CCGATTAACATCAAGGGGGGTGGTGATGTTAATCGGGTCTTGATTCGCTTGACGCTGCTG	4.43	4.27
CCGATTAACATCAGGGAATCCACTGATGTTAATCGGGTCTTGATTCGCTTGACGCTGCTG	3.63	2.79
CCGATTAACATCAAAGTGTCCCCTGATGTTAATCGGGTCTTGATTCGCTTGACGCTGCTG	4.51	3.85
CCGATTAACATCAGAATTCCCGCTGATGTTAATCGGGTCTTGATTCGCTTGACGCTGCTG	3.89	3.53
CCGATTAACATCAAAAAAATTTCTGATGTTAATCGGGTCTTGATTCGCTTGACGCTGCTG	1.35	1.66
CCGATTAACATCAGTCCCTAAGCTGATGTTAATCGGGTCTTGATTCGCTTGACGCTGCTG	1.05	2.51
CCGATTAACATCAAGGAAACCCCTGATGTTAATCGGGTCTTGATTCGCTTGACGCTGCTG	3.81	5.22
CCGATTAACATCAGGCTATCCCCTGATGTTAATCGGGTCTTGATTCGCTTGACGCTGCTG	3.73	3.43
CCGATTAACATCACAAAACTCCCTGATGTTAATCGGGTCTTGATTCGCTTGACGCTGCTG	6.52	4.95

Sequence	binding signal [1] [z-score]	binding signal (GST-Hu-p50) [z-score]
CCGATTAACATCAGGGATTTCCATGATGTTAATCGGGTCTTGATTCGCTTGACGCTGCTG	2.71	3.25
CCGATTAACATCAAAAATCACCCTGATGTTAATCGGGTCTTGATTCGCTTGACGCTGCTG	3.82	4.76
CCGATTAACATCAGGAGATACCCTGATGTTAATCGGGTCTTGATTCGCTTGACGCTGCTG	1.65	2.58
CCGATTAACATCAAGTGTTTCCCTGATGTTAATCGGGTCTTGATTCGCTTGACGCTGCTG	3.36	1.3
CCGATTAACATCAGGGGTCCCCATGATGTTAATCGGGTCTTGATTCGCTTGACGCTGCTG	1.95	2.54
CCGATTAACATCACGGTATTTCCTGATGTTAATCGGGTCTTGATTCGCTTGACGCTGCTG	1.75	1.48
CCGATTAACATCACAAACTTCCCTGATGTTAATCGGGTCTTGATTCGCTTGACGCTGCTG	4.44	2.88
CCGATTAACATCAGGGACTCCCATGATGTTAATCGGGTCTTGATTCGCTTGACGCTGCTG	3.88	3.34
CCGATTAACATCAAATAAATCCCTGATGTTAATCGGGTCTTGATTCGCTTGACGCTGCTG	3.53	3.29
CCGATTAACATCACGCAATTCCCTGATGTTAATCGGGTCTTGATTCGCTTGACGCTGCTG	4.54	2.87
CCGATTAACATCACTGGGAAAACTGATGTTAATCGGGTCTTGATTCGCTTGACGCTGCTG	3.57	2.39
CCGATTAACATCATAAGCGGGGATGATGTTAATCGGGTCTTGATTCGCTTGACGCTGCTG	3.83	3.66
CCGATTAACATCAGGGATTCACCTGATGTTAATCGGGTCTTGATTCGCTTGACGCTGCTG	4.26	4.55
CCGATTAACATCACGGGAATTTCTGATGTTAATCGGGTCTTGATTCGCTTGACGCTGCTG	6.48	4.6
CCGATTAACATCAGGGTAAAACCTGATGTTAATCGGGTCTTGATTCGCTTGACGCTGCTG	3.53	2.56
CCGATTAACATCAGGGAAAGAAATGATGTTAATCGGGTCTTGATTCGCTTGACGCTGCTG	3.86	2.62
CCGATTAACATCAAAAATCCCGATGATGTTAATCGGGTCTTGATTCGCTTGACGCTGCTG	2.85	3.62
CCGATTAACATCACGGACTTCCCTGATGTTAATCGGGTCTTGATTCGCTTGACGCTGCTG	2.24	1.25
CCGATTAACATCAAGGAATTTCCTGATGTTAATCGGGTCTTGATTCGCTTGACGCTGCTG	1.22	1.48
CCGATTAACATCAGGGGGTACCCTGATGTTAATCGGGTCTTGATTCGCTTGACGCTGCTG	4.11	4.44
CCGATTAACATCAAACTTTCCCATGATGTTAATCGGGTCTTGATTCGCTTGACGCTGCTG	4.64	4.07
CCGATTAACATCAGGGAATCAGATGATGTTAATCGGGTCTTGATTCGCTTGACGCTGCTG	2.02	1.19
CCGATTAACATCAGGGGTTCCACTGATGTTAATCGGGTCTTGATTCGCTTGACGCTGCTG	1.62	2.51
CCGATTAACATCACCCGTTTCCCTGATGTTAATCGGGTCTTGATTCGCTTGACGCTGCTG	4.29	2.75
CCGATTAACATCACGGGAAGTCCTGATGTTAATCGGGTCTTGATTCGCTTGACGCTGCTG	1.71	1.59
